Laboratory results from PubChem BioAssay (EPA / NIEHS).
Activity calls are given as the source filed them. Rule for the calls: active = hit-call score of the fitted dose curve at least 0.9, where 1 is the maximum; inactive = score below 0.9.

Legend:
Conditions in all cases: mRNA level, 48 h; actives raise or lower the signal
MYC, MYC (gene 4609) = experiment: LTEA_HepaRG_MYC: Life Technologies and Expression Analysis (LTEA) Assay for MYC using HepaRG (AID 2283518)
How it was run: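 qRT-PCR read-out of MYC transcript (Fluidigm TaqMan, housekeeping-normalized) after 48 h chemical exposure of HepaRG cells; eight concentrations, top 100 uM, half-log steps. Bidirectional curve fitting against 0.5% DMSO vehicle baseline.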

[1] = read-out: matrix metalloproteinase-3 (MMP3), MMP3 (gene 4314); experiment: LTEA_HepaRG_MMP3: Life Technologies and Expression Analysis (LTEA) Assay for matrix metalloproteinase-3 (MMP3) using HepaRG (AID 2283519)
How it was run: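 Differentiated human HepaRG cells, plated 48 h on collagen I, were exposed in duplicate for 48 h in serum-free induction medium to eight half-log concentrations up to 100 uM in 0.5% DMSO. MMP3 mRNA was quantified by TaqMan qRT-PCR, normalised to ACTB, GAPDH and POLR2A.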

[2] = read-out: Paternally Expressed 10 (PEG10), PEG10 (gene 23089); experiment: LTEA_HepaRG_PEG10: Life Technologies and Expression Analysis (LTEA) Assay for Paternally Expressed 10 (PEG10) using HepaRG (AID 2283520)
How it was run: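 Differentiated HepaRG cells exposed 48 h in serum-free induction medium to eight half-log concentrations topping at 100 uM, 0.5% DMSO, in duplicate. PEG10 mRNA quantified by TaqMan qRT-PCR, normalized to ACTB, GAPDH and POLR2A; bidirectional fit versus DMSO.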

[3] = read-out: Nuclear factor NF-kappa-B p105 subunit (Homo sapiens) (UniProt P19838); experiment: LTEA_HepaRG_NFKB1: Life Technologies and Expression Analysis (LTEA) Assay for Nuclear Factor Kappa B Subunit 1 (NFKB1) using HepaRG (AID 2283521)
How it was run: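 Differentiated human HepaRG cells in serum-free induction medium with 0.5% DMSO were exposed for 48 h to eight half-log concentrations, top 100 uM, in duplicate. NFKB1 mRNA measured by Fluidigm TaqMan qRT-PCR, normalised to ACTB, GAPDH and POLR2A; bidirectional fit versus DMSO.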

[4] = read-out: Protein phosphatase 2A (PPP2R4), PTPA (gene 5524); experiment: LTEA_HepaRG_PPP2R4: Life Technologies and Expression Analysis (LTEA) Assay for Protein phosphatase 2A (PPP2R4) using HepaRG (AID 2283522)
How it was run: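 Differentiated human HepaRG cells in serum-free induction medium were exposed 48 h to 8 concentrations (top 100 µM, half-log steps, duplicate) in 0.5% DMSO. PPP2R4 mRNA was measured by TaqMan qRT-PCR, normalised to ACTB, GAPDH and POLR2A, and fitted bidirectionally versus DMSO.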

[5] = read-out: Phosphatase and tensin (PTEN), PTEN (gene 5728); experiment: LTEA_HepaRG_PTEN: Life Technologies and Expression Analysis (LTEA) Assay for Phosphatase and tensin (PTEN) using HepaRG (AID 2283523)
How it was run: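 Differentiated human HepaRG cells, plated 48 h then switched to serum-free induction medium, were exposed in duplicate for 48 h to eight half-log concentrations up to 100 uM in 0.5% DMSO. PTEN mRNA measured by TaqMan qRT-PCR, normalized to ACTB/GAPDH/POLR2A, bidirectional fit versus DMSO.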

[6] = read-out: solute carrier (SLC22A1), SLC22A1 (gene 6580); experiment: LTEA_HepaRG_SLC22A1: Life Technologies and Expression Analysis (LTEA) Assay for solute carrier (SLC22A1) using HepaRG (AID 2283524)
How it was run: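 Human HepaRG cells were plated 48 h, switched to serum-free induction medium, then exposed in duplicate for 48 h to 8-point half-log series from 100 uM in 0.5% DMSO. SLC22A1 mRNA measured by qRT-PCR, normalized to ACTB/GAPDH/POLR2A, fitted bidirectionally versus DMSO.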

[7] = read-out: Pyruvate Dehydrogenase Kinase 4 (PDK4), PDK4 (gene 5166); experiment: LTEA_HepaRG_PDK4: Life Technologies and Expression Analysis (LTEA) Assay for Pyruvate Dehydrogenase Kinase 4 (PDK4) using HepaRG (AID 2283525)
How it was run: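 Differentiated human HepaRG cells, pre-cultured 48 h, were exposed in duplicate for 48 h in serum-free induction medium to eight half-log concentrations up to 100 uM in 0.5% DMSO. PDK4 mRNA was quantified by qRT-PCR, normalized to ACTB, GAPDH and POLR2A, bidirectional fitting versus DMSO.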

[8] = read-out: NAD(P)H dehydrogenase [quinone] 1 (NQO1), NQO1 (gene 1728); experiment: LTEA_HepaRG_NQO1: Life Technologies and Expression Analysis (LTEA) Assay for NAD(P)H dehydrogenase [quinone] 1 (NQO1) using HepaRG (AID 2283526)
How it was run: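 Differentiated human HepaRG cells in serum-free induction medium, dosed in duplicate for 48 h at 8 half-log concentrations up to 100 uM in 0.5% DMSO. NQO1 mRNA by qRT-PCR normalized to ACTB, GAPDH, POLR2A; bidirectional fit versus DMSO baseline.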

[9] = read-out: Nuclear factor erythroid 2-related factor 2 (Homo sapiens) (UniProt Q16236); experiment: LTEA_HepaRG_NFE2L2: Life Technologies and Expression Analysis (LTEA) Assay for Nuclear factor erythroid 2-related factor 2 (NFE2L2) Transcription Factor using HepaRG (AID 2283527)
How it was run: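 Differentiated human HepaRG cells in serum-free induction medium were exposed for 48 h to eight concentrations (top 100 uM, half-log dilutions, 0.5% DMSO), in duplicate. NFE2L2 mRNA was quantified by TaqMan qRT-PCR, normalized to ACTB, GAPDH and POLR2A, with bidirectional fitting versus DMSO.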

Measured: AC50

Nuclear factor erythroid 2-related factor 2 (Homo sapiens), sequence (Q16236 whole entry, looked up): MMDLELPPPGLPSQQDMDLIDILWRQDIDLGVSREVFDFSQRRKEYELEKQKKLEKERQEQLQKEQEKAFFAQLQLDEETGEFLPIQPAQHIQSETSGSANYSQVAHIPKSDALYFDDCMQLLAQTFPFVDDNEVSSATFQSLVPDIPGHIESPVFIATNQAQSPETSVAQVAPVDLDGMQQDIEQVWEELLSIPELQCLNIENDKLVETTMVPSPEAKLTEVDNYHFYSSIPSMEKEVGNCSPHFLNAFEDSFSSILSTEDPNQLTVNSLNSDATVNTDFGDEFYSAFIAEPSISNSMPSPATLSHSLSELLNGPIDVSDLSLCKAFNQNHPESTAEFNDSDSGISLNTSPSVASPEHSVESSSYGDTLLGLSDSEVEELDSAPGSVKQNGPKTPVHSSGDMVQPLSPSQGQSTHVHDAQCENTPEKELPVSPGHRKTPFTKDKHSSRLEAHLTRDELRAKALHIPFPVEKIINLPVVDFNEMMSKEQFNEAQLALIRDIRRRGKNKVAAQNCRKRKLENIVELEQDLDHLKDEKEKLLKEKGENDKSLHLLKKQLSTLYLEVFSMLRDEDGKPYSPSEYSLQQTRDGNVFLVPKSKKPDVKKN
Nuclear factor NF-kappa-B p105 subunit (Homo sapiens), sequence (P19838 whole entry, looked up): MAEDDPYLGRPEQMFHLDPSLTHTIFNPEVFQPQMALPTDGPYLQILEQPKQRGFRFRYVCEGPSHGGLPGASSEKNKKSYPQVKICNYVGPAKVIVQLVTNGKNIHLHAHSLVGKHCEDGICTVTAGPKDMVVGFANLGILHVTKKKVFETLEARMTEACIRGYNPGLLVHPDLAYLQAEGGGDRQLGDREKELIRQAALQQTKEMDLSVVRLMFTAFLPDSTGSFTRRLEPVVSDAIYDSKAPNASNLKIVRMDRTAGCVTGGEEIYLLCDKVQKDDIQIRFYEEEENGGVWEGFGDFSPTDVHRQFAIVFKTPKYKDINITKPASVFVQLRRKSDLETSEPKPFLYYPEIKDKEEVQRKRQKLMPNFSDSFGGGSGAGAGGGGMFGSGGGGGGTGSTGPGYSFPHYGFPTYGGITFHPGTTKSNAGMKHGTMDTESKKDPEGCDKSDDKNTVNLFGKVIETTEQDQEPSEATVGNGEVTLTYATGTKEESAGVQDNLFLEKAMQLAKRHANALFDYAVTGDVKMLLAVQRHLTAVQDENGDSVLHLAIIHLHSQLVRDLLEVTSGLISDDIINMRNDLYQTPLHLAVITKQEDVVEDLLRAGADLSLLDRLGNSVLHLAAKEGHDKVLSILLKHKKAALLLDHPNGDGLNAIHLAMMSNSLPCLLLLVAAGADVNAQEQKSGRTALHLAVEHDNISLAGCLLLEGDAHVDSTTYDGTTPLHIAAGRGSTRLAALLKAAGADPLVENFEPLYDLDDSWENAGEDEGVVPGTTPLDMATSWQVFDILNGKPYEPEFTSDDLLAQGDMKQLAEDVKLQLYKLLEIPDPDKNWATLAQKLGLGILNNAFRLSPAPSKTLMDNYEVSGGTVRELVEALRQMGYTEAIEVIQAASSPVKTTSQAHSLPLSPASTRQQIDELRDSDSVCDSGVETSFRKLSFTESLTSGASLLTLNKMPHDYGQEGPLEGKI

Cc1nc(-c2ccc3c(c2)CCN(CCC2CCC(NC(=O)/C=C/c4ccc(F)cc4)CC2)CC3)no1 (stereo not drawn)
inactive: all assays above

COc1ccc(C)cc1N
inactive: all assays above

CCOC(=O)C(C)(C)Oc1ccc(Cl)cc1
active: [7] 24.6 µM
inactive: all other assays above

Oc1ccc2c(c1)OC[C@@H](N1CCC(O)(c3ccc(F)cc3)CC1)[C@H]2O
inactive: all assays above

Cc1ccc2ncccc2c1
inactive: all assays above

CC1(C)CC(N=C=O)CC(C)(CN=C=O)C1 (stereo not drawn)
not listed: [6]
inactive: all other assays above

OC[C@@H](O)[C@@H](O)[C@H](O)[C@H](O)CO
inactive: all assays above

Nc1ccccc1N
inactive: [3] | [8] | [9]
active: MYC, MYC (gene 4609) 7.08 µM | [1] 81.8 µM | [2] 64.8 µM | [4] 77.5 µM | [5] 67.4 µM | [6] 62.4 µM | [7] 81.8 µM

CCCCCCCCCCO
inactive: all assays above

O=C(N[C@@H](Cc1ccccc1)[C@@H](O)C(=O)N1C[C@@H](O)[C@@H](O)C1)c1cc2cc(Cl)ccc2[nH]1
active: [2] 50 µM
inactive: all other assays above

CC(=O)Oc1ccccc1C(=O)O
inactive: all assays above

COc1cc(-c2nc(NC(=O)c3cc4cc(C)cc(C)c4n3CC(=O)O)sc2CCC2CCCCC2)c(OC)cc1Cl
active: MYC, MYC (gene 4609) 19.8 µM | [2] 11.9 µM | [3] 19.4 µM | [4] 8.71 µM | [5] 16.8 µM | [6] 7.07 µM | [7] 24.4 µM | [8] 3.35 µM
inactive: [1] | [9]

CNC(=O)[C@H]1O[C@@H](n2cnc3c(NCc4cc(Cl)ccc4OCc4cc(C)no4)ncnc32)[C@H](O)[C@@H]1N
inactive: all assays above

Cc1oc(-c2ccccc2)nc1CCOc1cccc2c1ccn2CCC(=O)O
active: MYC, MYC (gene 4609) 81.9 µM | [6] 79.6 µM | [7] 1.1 µM | [9] 74.8 µM
inactive: all other assays above

CCCCOC(=O)CCCCCCCCC(=O)OCCCC
inactive: all assays above

Nc1nc(N)c2nc(CNc3ccc(C(=O)N[C@@H](CCC(=O)O)C(=O)O)cc3)cnc2n1
active: [7] 0.0967 µM
not listed: [6]
inactive: all other assays above

Cc1ccc(C(C)C)c(O)c1
not listed: [6]
inactive: all other assays above

COCCOCCOC
active: MYC, MYC (gene 4609) 0.966 µM | [3] 2.8 µM | [4] 9.92 µM | [5] 0.243 µM | [8] 0.315 µM | [9] 9.92 µM
inactive: [1] | [2] | [6] | [7]

CCCCCC(=O)O
inactive: all assays above

CCCCCCCC=O
inactive: all assays above

C=CCOC(=O)c1ccccc1C(=O)OCC=C
inactive: all assays above

CN1CCN(Cc2cc(-c3ccc4[nH]c(=O)oc4c3)co2)[C@@H](c2ccc(F)cc2)C1
active: [2] 82.7 µM | [6] 50 µM | [7] 88.5 µM
inactive: all other assays above

Cc1cc(=O)[nH]c(=S)[nH]1
not listed: [6]
inactive: all other assays above

O=c1c(O)c(-c2ccc(O)c(O)c2)oc2cc(O)cc(O)c12
not listed: [6]
inactive: all other assays above

CC1(C)NC(=O)NC1=O
not listed: [6]
inactive: all other assays above

CC(C)c1ccc(C(=O)N=C(N)N)cc1S(C)(=O)=O
active: MYC, MYC (gene 4609) 0.343 µM | [1] 1.4 µM | [3] 0.291 µM | [4] 0.532 µM | [5] 0.277 µM | [7] 0.362 µM | [8] 0.959 µM | [9] 7.8 µM
inactive: [2]

CC(C)(C)c1cc(O)c(C(C)(C)C)cc1O
active: [1] 50 µM | [2] 32.5 µM | [5] 87.6 µM | [6] 76.8 µM | [8] 80.6 µM
inactive: MYC, MYC (gene 4609) | [3] | [4] | [7] | [9]

CCCCCCOCCO
inactive: all assays above

NCC1(Cc2noc(=O)[nH]2)CCCCC1
inactive: all assays above

CC1=C(/C=C/C(C)=C/C=C/C(C)=C/CO)C(C)(C)CCC1
active: [6] 10.4 µM | [8] 52.2 µM
not listed: [1]
inactive: all other assays above

CN[C@H]1CC[C@@H](c2ccc(Cl)c(Cl)c2)c2ccc(S(N)(=O)=O)cc21
active: [3] 81.4 µM | [4] 84.5 µM | [6] 22.4 µM | [7] 83 µM | [9] 81.5 µM
inactive: MYC, MYC (gene 4609) | [2] | [5] | [8]

Nc1ccc(S(=O)(=O)c2ccc(N)cc2)cc1
active: [3] 0.353 µM
not listed: [6]
inactive: all other assays above

O=[N+]([O-])C(CO)(CO)CO
not listed: [1] | [6] | [9]
inactive: all other assays above

CN1CCCC1=O
not listed: [3] | [6]
inactive: all other assays above

CCNc1cccc(C)c1
not listed: [6]
inactive: all other assays above

CCCc1cc(=O)[nH]c(=S)[nH]1
not listed: [3]
inactive: all other assays above

O=C(O)CCCCC(=O)O
not listed: [6]
inactive: all other assays above

Nc1ccc2c(c1)C(=O)c1ccccc1C2=O
active: MYC, MYC (gene 4609) 12.3 µM | [2] 15.5 µM | [6] 7.06 µM | [7] 13.2 µM | [9] 27.8 µM
inactive: [1] | [3] | [5] | [8]

Cc1ccccc1Cl
not listed: [3] | [6]
inactive: all other assays above

Cc1ccc(N(C)C)cc1
not listed: [1]
inactive: all other assays above

CCOc1ccc2c(c1)C(C)=CC(C)(C)N2
active: [2] 31.8 µM | [4] 50 µM
not listed: [3]
inactive: all other assays above

CC(=O)C(C)=CC1C(C)=CCCC1(C)C (stereo not drawn)
not listed: [3] | [6]
inactive: all other assays above

Oc1ccc2ccccc2c1N=Nc1ccccc1
active: MYC, MYC (gene 4609) 6.08 µM | [2] 19 µM | [7] 4.28 µM | [9] 1.5 µM
inactive: [3] | [4] | [5] | [8]
